The values below come from PubChem BioAssay (NCATS).

Results filed as inconclusive are left out. Activity calls are given as the source filed them. Unless noted, calls follow the shape of the dose curve; as a rule, active = well fitted curve in the direction sought with a large enough effect; inconclusive = small, poorly fitted or top-dose-only effect, or another doubt; inactive = no such curve, though single readings can be large; an effect the other way counts as inactive or inconclusive.

Assay [1] concerns the target Glucocorticoid receptor (Homo sapiens) (UniProt P04150). Put plainly: GR-EFC Redistribution (AID 451; calls by dose curve; also: potency is read from the fitted curve at half-maximal effect). To be noted: CHO-K1 GR-EFC translocation, beta-gal luminescence, 2 h. In outline:
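CHO-K1 cells stably expressing nuclear-localized β-gal enzyme acceptor and GR fused C-terminally to the enzyme donor fragment; ligand-driven nuclear translocation restores β-gal by complementation. Compounds titrated up to 46 uM final, 2 h at 37 °C; luminescence read.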

For assay [2], the target named is Mitogen-activated protein kinase 10 (Mus musculus) (UniProt Q61831). Put plainly: JNK3 AlphaScreen Assay (AID 530; active = well fitted curve in either direction with a large enough effect, not every such curve was filed as active;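 also: kinase came from lysate of stimulated human HepG2 cells; % is scaled to controls: 0 for no effect and ±100 for the full control effect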). The note with it: JNK3 lysate, c-Jun phosphorylation; series mostly up to 25.6 µM. In outline: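 Biotinylated GST-cJun(1-79) served as substrate for JNK3 in HepG2 lysates stimulated with IL-1beta and TNF-alpha. ATP was 10 uM final, pH 7.6. Ser73 phosphorylation was quantified by AlphaScreen (680 nm excitation).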

The target in assay [3] is 3',5'-cyclic-AMP phosphodiesterase 4B (Homo sapiens) (UniProt Q07343). The assay is described as follows: qHTS Assay for Inhibitors of PDE-IV (AID 607; active = well fitted activation curve with a large enough effect in the main read-out, with a control signal flat, not every such curve was filed as active; also: % of control where 0% means no effect). To be noted: HEK293 ACTOne CNG channel cells, membrane potential fluorescence; series mostly up to 22.9 µM. The method in brief: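 HEK293 ACTOne cells with CNG channel (1000/well), endogenous PDE4; membrane potential dye, compounds up to 22.9 uM final. Fluorescence Ex 535/Em 590; RO 20-1724 (100 uM final) as reference.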
3',5'-cyclic-AMP phosphodiesterase 4B (Homo sapiens), sequence (Q07343 whole entry, looked up): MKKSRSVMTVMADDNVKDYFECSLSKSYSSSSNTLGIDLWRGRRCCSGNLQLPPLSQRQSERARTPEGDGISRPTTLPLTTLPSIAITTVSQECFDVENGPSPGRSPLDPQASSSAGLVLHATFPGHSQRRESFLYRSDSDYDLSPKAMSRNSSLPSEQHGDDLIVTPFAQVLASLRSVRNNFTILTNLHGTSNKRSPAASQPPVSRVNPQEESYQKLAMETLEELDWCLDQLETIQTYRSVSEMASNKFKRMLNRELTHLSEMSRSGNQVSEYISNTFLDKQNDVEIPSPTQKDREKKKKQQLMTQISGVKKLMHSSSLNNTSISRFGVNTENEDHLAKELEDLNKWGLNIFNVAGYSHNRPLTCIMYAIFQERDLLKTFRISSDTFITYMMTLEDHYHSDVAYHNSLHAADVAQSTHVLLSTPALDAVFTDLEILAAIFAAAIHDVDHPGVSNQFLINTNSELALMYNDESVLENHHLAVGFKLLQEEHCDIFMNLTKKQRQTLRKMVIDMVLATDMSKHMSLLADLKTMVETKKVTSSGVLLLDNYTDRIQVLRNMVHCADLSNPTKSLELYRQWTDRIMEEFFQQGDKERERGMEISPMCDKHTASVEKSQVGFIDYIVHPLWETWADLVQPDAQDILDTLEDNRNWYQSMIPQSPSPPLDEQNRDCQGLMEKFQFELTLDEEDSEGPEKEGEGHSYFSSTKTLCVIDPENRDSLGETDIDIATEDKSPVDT

Assay [4] can be described thus: qHTS Assay for Lipid Storage Modulators (AID 1519; calls by dose curve; as to activity change, negative = inhibition: % is scaled to controls: 0 for no effect and ±100 for the full control effect). The note with it: Drosophila S3 cells, BODIPY lipid droplet/cell ratio, laser cytometry, cells loaded with oleic acid. In outline: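 Cells seeded at 5,000 per well were treated with compounds over a concentration series and loaded with oleic acid (400 uM, as added). Lipid droplet fluorescence (488 nm excitation, 500-530 nm channel) was read by laser-scanning cytometry and normalized to 20 uM Triacsin C.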

For assay [5], the target named is Ubiquitin carboxyl-terminal hydrolase 1 (Homo sapiens) (UniProt O94782). Put plainly: Inhibitors of USP1/UAF1: Pilot qHTS (AID 504865).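 Also: rhodamine fluorescence freed from ubiquitin-rhodamine substrate followed over time; top concentration of the series differs between compounds; % is scaled to controls: 0 for no effect and ±100 for the full control effect; nearly all actives have a fitted effect of over 35% in size.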 To be noted: purified USP1/UAF1, Ub-rhodamine cleavage fluorescence; series mostly up to 114 µM. The method in brief:
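USP1/UAF1 complex at 1 nM preincubated 15 min at room temperature with compound, then Ub-Rho substrate added at 150 nM final. Fluorescence (480/540 nm) read kinetically in 50 mM HEPES pH 7.8, 0.5 mM EDTA, 1 mM TCEP, 0.1 mg/ml BSA, 0.01% Tween-20.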

The target of assay [6] is ATP-dependent 6-phosphofructokinase (Trypanosoma brucei brucei) (UniProt O15648). Put plainly: qHTS Assay to Find Inhibitors of T. brucei phosphofructokinase: hit validation (AID 492961).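 Also: luminescence reports ADP formed as PFK phosphorylates fructose-6-phosphate with ATP; % is scaled to controls: 0 for no effect and ±100 for the full control effect.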 To be noted: T. brucei PFK, ADP-Glo luminescence; series mostly up to 24.3 µM. The method in brief:
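Reaction: 0.1 M triethanolamine pH 8.0, 5 mM MgCl2, F6P 0.5 mM, ATP 0.1 mM, PFK 1.25 nM, 45 min RT. Read-out: ADP-Glo luminescence. Analysis: concentration-response fits, classed by r2 and efficacy.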

The target of assay [7] is Luciferin 4-monooxygenase (Photinus pyralis) (UniProt P08659). Put plainly: Biochemical firefly luciferase enzyme assay for NPC (AID 624030).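 Also: purified P. pyralis luciferase at 10 nM with luciferin and ATP substrate; 0% = DMSO and -100% = full luciferase inhibition by PTC124 control; nearly all actives have a fitted effect of over 70% in size.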 To be noted: purified P. pyralis luciferase, luminescence, 5 min; series mostly up to 24.9 µM. The method in brief:
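Counter-screen for direct inhibition of the luciferase enzyme by approved-drug library compounds, run at 10 nM enzyme in 50 mM Tris acetate (final). Luminescence was read within 5 min of enzyme-buffer addition and normalized to PTC124 versus DMSO (0%).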

A further assay has as its system AS120. The assay is described as follows: qHTS profiling for inhibitors of Plasmodium falciparum proliferation (AID 504749). Also: nearly all actives have a fitted effect of over 60% in size. Also: potency is read from the fitted curve at half-maximal effect.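 As to activity, negative = inhibition: 0% = DMSO vehicle and full inhibition = artemisinin control.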 The note with it: P. falciparum in erythrocytes, SYBR Green DNA, 72 h; series mostly up to 12.8 µM. In outline:
(§1)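 Fluorescence of SYBR Green-bound parasite DNA, read at 485/535 nm, served as the growth measure. Infected erythrocytes were cultured with compound 72 h; artemisinin (0.29 uM) and DMSO wells defined the normalization range.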

In another assay the test system is CP217. The assay is described as above. To be noted: P. falciparum in erythrocytes, SYBR Green DNA, 72 h; series mostly up to 12.8 µM. In outline:
as §1

For the next assay, the system named is CP329. The assay is described as above. To be noted: P. falciparum in erythrocytes, SYBR Green DNA, 72 h; series mostly up to 12.8 µM. The method in brief:
as §1

Another assay deals with FAB9. The description is as above. To be noted: P. falciparum in erythrocytes, SYBR Green DNA, 72 h; series mostly up to 12.8 µM. The method in brief: as §1
The test system of the next assay is N140. The description is as above. To be noted: P. falciparum in erythrocytes, SYBR Green DNA, 72 h; series mostly up to 12.8 µM. The method in brief: as §1
For another assay, the system named is TAB165. The description is as above. The note with it: P. falciparum in erythrocytes, SYBR Green DNA, 72 h; series mostly up to 12.8 µM. The method in brief:
as §1

Assay in assay [8]: as above
To be noted: P. falciparum in erythrocytes, SYBR Green DNA, 72 h, at 12.8 µM (top of the series). In outline:
as §1

The subject of another assay is C2A. The description is as above. The note with it: P. falciparum in erythrocytes, SYBR Green DNA, 72 h; series mostly up to 12.8 µM. The method in brief:
as §1

The test system of another assay is CP191. The assay is described as above. The note with it: P. falciparum in erythrocytes, SYBR Green DNA, 72 h; series mostly up to 12.8 µM. In outline: as §1
The next assay relates to CP305. Described as above. The note with it: P. falciparum in erythrocytes, SYBR Green DNA, 72 h; series mostly up to 12.8 µM. The method in brief:
as §1

The subject of the next assay is ECU. The assay is described as above. The note with it: P. falciparum in erythrocytes, SYBR Green DNA, 72 h; series mostly up to 12.8 µM. The method in brief:
as §1

For the next assay, the system named is PC15. The description is as above. The note with it: P. falciparum in erythrocytes, SYBR Green DNA, 72 h; series mostly up to 12.8 µM. The method in brief:
as §1

The test system of a further assay is PC49. The description is as above. The note with it: P. falciparum in erythrocytes, SYBR Green DNA, 72 h; series mostly up to 12.8 µM. The method in brief: as §1
The mark [9] stands for this setting: measured here: cell count channel max response.
Setting [10] is: measured here: lipid channel max response.

Glucocorticoid receptor (Homo sapiens), sequence (P04150 whole entry, looked up, the tested form may be a part): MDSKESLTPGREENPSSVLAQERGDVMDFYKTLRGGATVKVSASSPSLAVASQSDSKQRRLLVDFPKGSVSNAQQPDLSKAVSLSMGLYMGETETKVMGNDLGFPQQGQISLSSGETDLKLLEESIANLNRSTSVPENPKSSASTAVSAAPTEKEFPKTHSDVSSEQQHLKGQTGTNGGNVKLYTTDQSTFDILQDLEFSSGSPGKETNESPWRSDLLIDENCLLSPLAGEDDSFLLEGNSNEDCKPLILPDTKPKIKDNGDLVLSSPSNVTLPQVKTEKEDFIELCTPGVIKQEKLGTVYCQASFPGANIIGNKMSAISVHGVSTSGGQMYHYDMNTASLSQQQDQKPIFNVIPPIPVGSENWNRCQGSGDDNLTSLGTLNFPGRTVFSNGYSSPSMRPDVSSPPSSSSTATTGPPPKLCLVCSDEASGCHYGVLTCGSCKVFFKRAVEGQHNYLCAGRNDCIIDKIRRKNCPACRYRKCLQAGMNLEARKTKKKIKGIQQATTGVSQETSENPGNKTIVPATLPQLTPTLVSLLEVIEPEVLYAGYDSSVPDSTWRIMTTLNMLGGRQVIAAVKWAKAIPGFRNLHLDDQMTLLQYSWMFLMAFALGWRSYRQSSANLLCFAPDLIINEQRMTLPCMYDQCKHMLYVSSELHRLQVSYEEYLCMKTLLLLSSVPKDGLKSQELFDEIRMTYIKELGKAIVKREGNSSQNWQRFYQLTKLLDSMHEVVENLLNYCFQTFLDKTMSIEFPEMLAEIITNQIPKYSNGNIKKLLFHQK
Ubiquitin carboxyl-terminal hydrolase 1 (Homo sapiens), sequence (O94782 whole entry, looked up): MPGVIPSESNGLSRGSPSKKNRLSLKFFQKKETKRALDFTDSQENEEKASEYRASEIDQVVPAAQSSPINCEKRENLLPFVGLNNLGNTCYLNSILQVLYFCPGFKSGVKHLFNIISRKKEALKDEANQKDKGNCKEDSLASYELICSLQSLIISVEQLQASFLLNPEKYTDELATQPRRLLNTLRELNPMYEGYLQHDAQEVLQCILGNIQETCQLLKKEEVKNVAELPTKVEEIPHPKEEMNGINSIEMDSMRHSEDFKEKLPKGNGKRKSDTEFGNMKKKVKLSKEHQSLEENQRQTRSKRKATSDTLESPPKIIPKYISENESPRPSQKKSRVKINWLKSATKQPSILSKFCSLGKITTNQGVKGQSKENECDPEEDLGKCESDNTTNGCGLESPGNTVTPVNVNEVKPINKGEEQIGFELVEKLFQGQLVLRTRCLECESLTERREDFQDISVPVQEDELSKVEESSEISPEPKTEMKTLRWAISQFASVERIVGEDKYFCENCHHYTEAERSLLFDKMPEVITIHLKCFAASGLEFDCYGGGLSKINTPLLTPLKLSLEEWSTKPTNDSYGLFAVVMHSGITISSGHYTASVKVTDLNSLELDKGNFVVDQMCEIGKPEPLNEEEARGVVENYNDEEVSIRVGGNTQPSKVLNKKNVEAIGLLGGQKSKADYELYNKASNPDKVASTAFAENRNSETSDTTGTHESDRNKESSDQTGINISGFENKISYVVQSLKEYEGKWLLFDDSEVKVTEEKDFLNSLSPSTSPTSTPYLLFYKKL
Luciferin 4-monooxygenase (Photinus pyralis), sequence (P08659 whole entry, looked up): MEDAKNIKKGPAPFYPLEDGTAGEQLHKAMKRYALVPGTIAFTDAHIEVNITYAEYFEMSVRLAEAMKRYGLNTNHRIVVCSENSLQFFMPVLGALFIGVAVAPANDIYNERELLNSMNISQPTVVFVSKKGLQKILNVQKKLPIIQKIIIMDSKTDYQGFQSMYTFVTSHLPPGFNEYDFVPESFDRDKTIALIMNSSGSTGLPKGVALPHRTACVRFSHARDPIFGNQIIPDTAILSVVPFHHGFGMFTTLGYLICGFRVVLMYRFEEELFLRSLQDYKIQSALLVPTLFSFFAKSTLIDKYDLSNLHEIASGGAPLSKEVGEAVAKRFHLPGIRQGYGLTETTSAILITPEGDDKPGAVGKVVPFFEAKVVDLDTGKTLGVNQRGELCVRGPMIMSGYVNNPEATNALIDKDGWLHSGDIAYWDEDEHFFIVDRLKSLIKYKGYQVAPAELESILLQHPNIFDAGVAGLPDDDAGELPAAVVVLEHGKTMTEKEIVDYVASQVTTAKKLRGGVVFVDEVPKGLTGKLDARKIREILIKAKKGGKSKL
ATP-dependent 6-phosphofructokinase (Trypanosoma brucei brucei), sequence (O15648 whole entry, looked up): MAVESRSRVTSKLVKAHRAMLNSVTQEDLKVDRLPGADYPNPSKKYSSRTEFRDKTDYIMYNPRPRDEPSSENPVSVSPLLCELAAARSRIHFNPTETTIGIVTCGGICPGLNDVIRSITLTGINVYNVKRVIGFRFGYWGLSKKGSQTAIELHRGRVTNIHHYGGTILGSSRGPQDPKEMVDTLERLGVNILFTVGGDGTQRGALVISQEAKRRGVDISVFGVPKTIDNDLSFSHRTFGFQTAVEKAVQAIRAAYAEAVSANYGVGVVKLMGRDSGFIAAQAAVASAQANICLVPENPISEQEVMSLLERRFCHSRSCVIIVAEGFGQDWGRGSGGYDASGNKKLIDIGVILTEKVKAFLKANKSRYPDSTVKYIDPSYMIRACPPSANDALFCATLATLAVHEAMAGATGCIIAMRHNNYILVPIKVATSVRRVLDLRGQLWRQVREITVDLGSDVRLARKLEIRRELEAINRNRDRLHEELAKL

With `C[N+](C)(CCCOc1ccccc1)c1ccccc1`, the Potency in [1] was > 20.6 µM (inactive). Further, the Potency result in assay [2] and in assay [5] was “inactive” in each case. The result in assay [3] was inactive. Further, the activity change, negative = inhibition in [4] (at 25.7 µM (top of the series)) was 3.08% (inactive). The max response was 0.349% in assay [4] (setting [9]) and 5.95% in assay [4] (setting [10]).

With `COC(=O)[C@@H]1[C@@H]2C[C@H]3c4[nH]c5cc(OC)ccc5c4CCN3C[C@@H]2C[C@H](OC(=O)/C=C\c2cc(OC)c(OC)c(OC)c2)[C@H]1OC`, the Potency is > 20.6 µM (inactive) in assay [1]; 3.55 µM (active) in the assay with AS120; 3.55 µM (active) with CP217; 3.55 µM (active) with N140; 3.16 µM (active) with TAB165. The call in [3] and in [6] was inactive. For the same molecule, the activity change, negative = inhibition in assay [4] (at 25.7 µM (top of the series)) is -1.81% (inactive). The max response in assay [4] (setting [9]) was -4.11%; in assay [4] (setting [10]), -3.85%. The Potency result (in [5]; in assay [7]; in the assay with CP329; with FAB9) was “inactive” throughout.

For `COc1ccc(-c2cc(=O)c3c(O)cc(O)cc3o2)cc1`, the Potency in assay [1] is > 20.6 µM (inactive). The Potency entry in assay [2] and in [5] was “inactive” throughout. In assay [3], the result was inactive. The activity change, negative = inhibition in assay [4] (at 57.5 µM (top of the series)) was 14.6% (inactive). For the same molecule, the max response in assay [4] (setting [9]) is 4.93%; in [4] (setting [10]) it was 23.2%.

Take `c1ccc(CNc2ncnc3nc[nH]c23)cc1`: the Potency in assay [1] was > 20.6 µM (inactive). Besides, the Potency entry in assay [2] and in [5] was “inactive” in each case. Besides, in assay [3], the result was inactive. Further, the activity change, negative = inhibition in assay [4] (at 25.7 µM (top of the series)) was -0.17% (inactive). Moreover, the max response is -13.8% in [4] (setting [9]) and -12.9% in assay [4] (setting [10]).

As for `CCO[C@H]1O[C@@H]([C@H](COCc2ccccc2)OCc2ccccc2)[C@@H](OCc2ccccc2)[C@H]1O`, the Potency in [1] was > 20.6 µM (inactive). In addition, the Potency result (in assay [2]; in [7]; in the assay with C2A; with CP191; with CP217; in the assay with CP305) was “inactive” each time. Moreover, the Potency entry in the assay with CP329, with ECU, in the assay on FAB9, in the assay with PC15 and with PC49 was “inactive” each time. Moreover, the result in assay [3] and in [6] was inactive. Also, the activity change, negative = inhibition in assay [4] (at 25.7 µM (top of the series)) is -6.14% (inactive). For the same molecule, the max response in assay [4] (setting [9]) is -8.63%; in [4] (setting [10]) it was -12.6%. The activity, negative = inhibition in [8] (parasite line B) is -27.6% (inactive).

Take `O=C(O)COCCN1CCN([C@@H](c2ccccc2)c2ccc(Cl)cc2)CC1`: the Potency result (in assay [2]; in assay [7]; in the assay on AS120; in the assay with C2A; with CP217; with CP305) was “inactive” throughout. The Potency result with CP329, with ECU, in the assay with FAB9, with N140, with PC15 and with PC49 was “inactive” each time. In addition, the Potency entry with TAB165 is “inactive”. In addition, the result in assay [3] was inactive. Further, the activity change, negative = inhibition in assay [4] (at 25.7 µM (top of the series)) was 0.348% (inactive). The values for the max response in assay [4] (setting [9]) and in assay [4] (setting [10]) were -9.07% and -7.35%, respectively. Further, the activity, negative = inhibition is -5.9% (inactive) in assay [8] (parasite line A) and 11.4% (inactive) in [8] (parasite line B).

With `CCCC(=O)Nc1ncnc2c1ncn2[C@@H]1O[C@H]2COP(=O)(O)O[C@@H]2[C@@H]1OC(=O)CCC`, the Potency in assay [1] is > 20.6 µM (inactive). Besides, the Potency entry in [2] and in assay [5] was “inactive” throughout. In assay [3], the call was inactive. Further, the activity change, negative = inhibition in assay [4] (at 25.7 µM (top of the series)) is -1.42% (inactive). The results for the max response in [4] (setting [9]) and in assay [4] (setting [10]) were -2.67% and -4.54%, respectively.
